Reference: PubChem BioAssay AID2391 (Southern Research Specialized Biocontainment Screening …, 2010)
The whole screen tested about 310,000 compounds, of which about 410 (0.13%) were called active. About 2% were inconclusive and are not listed. No rule for the calls is given here. Only a sample is shown. Results with a measured potency or affinity are listed apart.

Experiment: RSV antiviral activity via CPE protection, HEp-2 cells, primary 10 µM value included (AID 2391)
Conditions: RSV-induced CPE inhibition, at 10 µM, active compounds read high

CPE inhibition, inactive:
COc1cc(CC2COC(c3ccc(O)c(OC)c3)C2COC(C)=O)ccc1O (configuration not stated) 5.55%
CCOC(=O)CCCNC(=O)CCNC(=O)c1ccc(OCCC(C)C)cc1 -2.65%
Cc1ccc(C(=O)N2CCN(c3ccc(NC(=O)c4cccs4)cc3)CC2)cc1 3.02%
Cc1ccc(OCc2cc(C(=O)NCc3cnn(-c4cccc(F)c4)c3)no2)cn1 -0.86%
Cc1nn(-c2ccccc2)c(C)c1/C=N/N1CCN(c2ccccc2)CC1 2.1%
Cc1nn(-c2ccccc2)c(C)c1/C=N/O 5.01%
CC(=O)N1c2ccccc2Nc2ccccc21 0.92%
CC(C)(C)C(=O)CC1(O)C(=O)N(Cc2ccccc2)c2ccccc21 (configuration not stated) 1.23%
COc1ccc(NC(=O)CSc2nc3ccccc3nc2N2CCCC2)cc1 5.07%
Cc1cc(C)cc(NC(=O)CSc2nc3ccccc3nc2N2CCCCC2)c1 -0.51%
COc1cccc(NC(=O)CSc2nc3ccccc3nc2N2CCOCC2)c1 1.87%
Cc1cccc(NC(=O)CSc2nc3ccccc3nc2N2CCCC2)c1 43.3%
O=C(CCN1c2ccccc2Sc2ccccc21)OCC(=O)N1CCN(C(=O)c2ccco2)CC1 5.26%
Cc1cc(C)cc(NC(=O)c2ccc(CNc3c(N4CCCC4)c(=O)c3=O)cc2)c1 2.89%
CCOC(=O)/C(C#N)=C/c1c(N2CCN(C)CC2)nc2c(C)cccn2c1=O 1.42%
COc1ccc(NC(=S)N2CCN(c3ccccc3)CC2)c(OC)c1 3.36%
CC(Sc1n[nH]c(N)n1)C(=O)Nc1ccccc1-c1ccccc1 (configuration not stated) -0.4%
OCC1(CCOc2ccccc2)CCN(Cc2ccncc2)CC1 -0.49%
CCOC(=O)C1(CCOc2ccccc2)CCN(Cc2cccn2-c2ncccn2)CC1 -2.95%
COc1cc(OC)c(OC)cc1/C=N/NC(=O)c1cccc(S(=O)(=O)N2CCOCC2)c1 0.2%
Cc1cccc(NC(=O)C2CCN(S(=O)(=O)c3ccc4c(c3)NC(=O)CO4)CC2)c1C 0.6%
O=C(O)c1[nH]c2ccc(Cl)cc2c1CC(=O)N1CCN(C(=O)c2ccco2)CC1 0.74%
O=C(c1cc2cc(Cl)ccc2[nH]1)N1CCN(C(=O)c2ccco2)CC1 1.05%
CCOc1ccc(-c2nnc3ccc(SCC(=O)N4CCCCC4)nn23)cc1 1.74%
CCOc1ccc(CNC(=O)CCCn2nc(C)c3c(C)n(-c4ccc(C)cc4)nc3c2=O)cc1 12.6%
COc1cccc(C(=O)NC(=S)Nc2ccc(Cl)c(C(=O)O)c2)c1 1.26%
Cc1cccc(Nc2c([N+](=O)[O-])cc(C(=O)N3CC(=O)Nc4ccccc43)cc2[N+](=O)[O-])c1 3.38%
Cc1ccc(Nc2c([N+](=O)[O-])cc(C(=O)N3CC(=O)Nc4ccccc43)cc2[N+](=O)[O-])c(C)c1 -0.4%
CCOc1cc(/C=C/c2nc3cc(C)c(C)cc3s2)ccc1OCC(=O)N1CCOCC1 15.4%
Cn1cc(CN2CCCC(CO)(Cc3ccccc3)C2)cn1 (configuration not stated) -1.49%
Cc1nn(C)c(Cl)c1CN1CCCC(CO)(Cc2ccccc2)C1 (configuration not stated) 62.6%
Cc1nn(C)c(Cl)c1CN1CCCC(CO)(Cc2cccc(Cl)c2)C1 (configuration not stated) 68.4%
CCN1CCCC(CO)(Cc2ccccc2)C1 (configuration not stated) -0.72%
O=C(COC(=O)c1ccc(F)cc1F)Nc1cccnc1Cl 1.68%
CSc1nc(N)c(NC(=O)c2ccc(Br)o2)c(=O)[nH]1 0.99%
CCOC(=O)c1c(C)[nH]c(C(=O)NCc2ccccn2)c1C -0.66%
COc1ccc(NC(=S)NCCc2c(C)[nH]c3ccc(OC)cc23)cc1 1.21%
COc1ccc(NC(=O)CCn2c(=O)c3cccn3c3ccccc32)c(OC)c1 8.66%
COc1ccc(NC(=O)CCn2c(=O)c3cccn3c3ccccc32)cc1 3.29%
C=CCCCCCCCCC(=O)NN 1.7%
Cc1cnc(NC(=O)Cc2c[nH]c3ccccc23)s1 3.89%
CCc1nnc(NC(=O)Cc2c[nH]c3ccccc23)s1 2.52%
C/C=C(/C)C(=O)Nc1cccc(C2=NOC3(C2)C[C@@H](C(N)=O)N(C(=O)c2ccc(OC)cc2)C3)c1 (some centres not stated) 0.8%
C=C(C)C(=O)Nc1cccc(C2=NOC3(C2)C[C@H](C(N)=O)N(C(=O)c2ccccc2)C3)c1 (some centres not stated) 1.43%
NC(=O)[C@H]1CC2(CC(c3cccc(NC(=O)COc4ccc(Cl)cc4)c3)=NO2)CN1C(=O)c1ccc(Cl)cc1 (some centres not stated) -1.09%
NC(=O)[C@@H]1CC2(CC(c3cccc(NC(=O)COc4ccc(Cl)cc4)c3)=NO2)CN1C(=O)c1ccccc1 (some centres not stated) 15.3%
C=CCn1c(-c2cccn(Cc3ccc(Cl)cc3Cl)c2=O)n[nH]c1=S 8.02%
CCCN1CCOC(CC(=O)Nc2ccc([N+](=O)[O-])cc2)C1=O (configuration not stated) -1%
CCOC(=O)C1CCN(C(=O)c2cccc(S(=O)(=O)N3c4ccccc4CC3C)c2)CC1 (configuration not stated) 0.5%
O=C(c1cccc(S(=O)(=O)N2CCCC2)c1)N1CCN(c2ncccn2)CC1 1.05%
CC1CN(C(=O)c2cccc(S(=O)(=O)Nc3ccc(Cl)cc3)c2)CC(C)O1 (configuration not stated) 4.6%
CCC(OC(=O)c1ccco1)C(=O)NCc1ccc(OC)cc1 (configuration not stated) 1.29%
O=C(O)/C(=C\c1cccc(F)c1)c1ccc(S(=O)(=O)N2CCCCC2)s1 3.11%
COc1ccc2nc(/C=N/NC(=O)CCCCCNC(=O)OC(C)(C)C)ccc2c1 6.33%
COc1ccc2nc(/C=N/NC(=O)[C@H](CCSC)NC(=O)OC(C)(C)C)ccc2c1 18.6%
CCC(C)[C@H](NC(=O)OC(C)(C)C)C(=O)N/N=C/c1cccc2nccnc12 (some centres not stated) 0.75%
Cc1ccc2cc(/C=N/NC(=O)[C@H](C)NC(=O)OC(C)(C)C)c(Cl)nc2c1 2.96%
